# Experimental data taken from PubChem BioAssay (NCATS).
# A number with no mark means an inactive call. Records with an inconclusive call do not appear. Active and inactive are the calls of the source. Unless noted, calls follow the shape of the dose curve; as a rule, active = well fitted curve in the direction sought with a large enough effect; inconclusive = small, poorly fitted or top-dose-only effect, or another doubt; inactive = no such curve, though single readings can be large; an effect the other way counts as inactive or inconclusive.
# What was measured:
# [1] = target: Lysosomal acid glucosylceramidase (Homo sapiens) (UniProt P04062); assay: Glucocerebrosidase-p2 (AID 348; in the data active = potency below about 10 µM; also: potency is read from the fitted curve at half-maximal effect); settings: purified GBA, blue fluorogenic substrate, 40 min
# Lysosomal acid glucosylceramidase (Homo sapiens), sequence (P04062 whole entry, looked up): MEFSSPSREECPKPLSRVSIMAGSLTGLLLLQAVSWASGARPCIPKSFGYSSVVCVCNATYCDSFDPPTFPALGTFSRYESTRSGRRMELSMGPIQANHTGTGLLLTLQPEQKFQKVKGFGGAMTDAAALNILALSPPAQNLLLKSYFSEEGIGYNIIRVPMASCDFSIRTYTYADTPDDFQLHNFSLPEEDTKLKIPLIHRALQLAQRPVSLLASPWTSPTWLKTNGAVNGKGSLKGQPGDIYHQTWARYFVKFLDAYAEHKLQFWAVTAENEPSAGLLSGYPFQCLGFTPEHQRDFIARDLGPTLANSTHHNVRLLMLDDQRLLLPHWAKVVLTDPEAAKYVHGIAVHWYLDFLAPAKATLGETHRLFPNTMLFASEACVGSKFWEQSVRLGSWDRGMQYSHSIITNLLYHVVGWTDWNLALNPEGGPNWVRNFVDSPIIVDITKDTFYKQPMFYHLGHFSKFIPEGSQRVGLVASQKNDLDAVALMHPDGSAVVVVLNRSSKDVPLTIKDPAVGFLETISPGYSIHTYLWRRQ
# How it was run: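 Compounds titrated from 0.6 nM upwards against 0.2 nM enzyme in pH 5.9 citric acid/KH2PO4, taurocholate, tween-20; blue fluorogenic substrate 80 uM, 40 min room temperature, stopped and read Ex 365/Em 440 for AC50.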
# [2] = AP1 Signaling Pathway (AID 357; active = well fitted curve in either direction with a large enough effect, not every such curve was filed as active;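 also: ME-180 reporter cells stimulated with EGF at its EC50 level; % is scaled to controls: 0 for no effect and ±100 for the full control effect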); settings: ME-180 AP-1-bla reporter, EGF-induced, beta-lactamase ratio, 5 h; at 7.69 µM (top of the series) unless noted
# How it was run: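 AP-1-bla ME-180 cells, Opti-MEM + 0.5% dialyzed FBS, plated overnight 37 °C. Cpd titration + EC50 EGF, 5 h 37 °C. CCF4 2.5 h RT; ex 405, em 460/530 ratio → %activity, AC50.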
# [3] = Stat Signaling Pathway (AID 446; active = well fitted curve in either direction with a large enough effect, not every such curve was filed as active;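 also: ME-180 cervical cancer cells given 40 pM IL-6 alongside compound; SIE-controlled beta-lactamase reporter measured as 460/530 nm FRET emission ratio; % is scaled to controls: 0 for no effect and ±100 for the full control effect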)
# How it was run: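 Screening format detects activators and inhibitors alike: ME-180 SIE-bla cells stimulated at 40 pM IL-6 for 5 hrs with compound, then dual-emission beta-lactamase read at 405 nm excitation.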
# [4] = target: Glucocorticoid receptor (Homo sapiens) (UniProt P04150); assay: GR-GFP Redistribution (AID 450;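 active = compounds whose dose series gives a full or clear partial fitted curve of increased nuclear translocation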; also: potency is read from the fitted curve at half-maximal effect); settings: U2OS GR-GFP nuclear translocation, laser cytometry, 2 h
# Glucocorticoid receptor (Homo sapiens), sequence (P04150 whole entry, looked up, the tested form may be a part): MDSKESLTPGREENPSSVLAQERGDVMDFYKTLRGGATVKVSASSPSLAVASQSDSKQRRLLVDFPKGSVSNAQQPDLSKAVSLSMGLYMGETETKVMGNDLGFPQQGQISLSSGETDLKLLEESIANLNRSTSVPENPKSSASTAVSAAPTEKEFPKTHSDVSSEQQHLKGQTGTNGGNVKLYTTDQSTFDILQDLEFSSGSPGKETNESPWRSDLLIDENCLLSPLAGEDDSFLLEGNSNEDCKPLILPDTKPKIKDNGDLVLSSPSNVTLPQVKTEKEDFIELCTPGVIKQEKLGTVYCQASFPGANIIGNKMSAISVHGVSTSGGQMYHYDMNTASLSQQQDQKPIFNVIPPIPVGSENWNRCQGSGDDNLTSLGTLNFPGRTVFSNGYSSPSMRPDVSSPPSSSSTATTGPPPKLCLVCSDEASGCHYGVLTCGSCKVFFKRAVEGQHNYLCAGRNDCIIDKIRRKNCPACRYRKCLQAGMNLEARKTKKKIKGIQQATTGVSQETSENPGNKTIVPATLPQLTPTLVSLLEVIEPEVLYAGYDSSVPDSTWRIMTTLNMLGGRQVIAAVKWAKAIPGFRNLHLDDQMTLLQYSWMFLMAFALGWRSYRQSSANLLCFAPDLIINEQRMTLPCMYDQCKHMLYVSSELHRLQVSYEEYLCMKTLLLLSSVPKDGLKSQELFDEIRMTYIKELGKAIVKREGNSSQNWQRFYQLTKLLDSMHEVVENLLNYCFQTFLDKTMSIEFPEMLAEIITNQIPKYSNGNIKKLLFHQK
# [5] = target: Glucocorticoid receptor (Homo sapiens) (UniProt P04150); assay: GR-EFC Redistribution (AID 451; calls by dose curve; also: potency is read from the fitted curve at half-maximal effect); settings: CHO-K1 GR-EFC translocation, beta-gal luminescence, 2 h
# How it was run: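 CHO-K1 cells stably expressing nuclear-localized β-gal enzyme acceptor and GR fused C-terminally to the enzyme donor fragment; ligand-driven nuclear translocation restores β-gal by complementation. Compounds titrated up to 46 uM final, 2 h at 37 °C; luminescence read.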
# [6] = target: Mitogen-activated protein kinase 10 (Mus musculus) (UniProt Q61831); assay: JNK3 AlphaScreen Assay (AID 530; active = well fitted curve in either direction with a large enough effect, not every such curve was filed as active;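 also: kinase came from lysate of stimulated human HepG2 cells; signal reports phosphorylation of biotinylated GST-cJun 1-79 at Ser73 with 10 µM ATP; % is scaled to controls: 0 for no effect and ±100 for the full control effect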)
# How it was run: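 JNK3 came from HepG2 lysates pre-activated with IL-1beta and TNF-alpha and phosphorylated biotinylated GST-cJun (1-79) at 10 uM ATP, pH 7.6, room temperature. Compounds were titrated. AlphaScreen signal used anti-phospho-cJun (Ser73) antibody.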
# [7] = target: 3',5'-cyclic-AMP phosphodiesterase 4B (Homo sapiens) (UniProt Q07343); assay: qHTS Assay for Inhibitors of PDE-IV (AID 607; active = well fitted activation curve with a large enough effect in the main read-out, with a control signal flat, not every such curve was filed as active; also: potency is read from the fitted curve at half-maximal effect)
# 3',5'-cyclic-AMP phosphodiesterase 4B (Homo sapiens), sequence (Q07343 whole entry, looked up): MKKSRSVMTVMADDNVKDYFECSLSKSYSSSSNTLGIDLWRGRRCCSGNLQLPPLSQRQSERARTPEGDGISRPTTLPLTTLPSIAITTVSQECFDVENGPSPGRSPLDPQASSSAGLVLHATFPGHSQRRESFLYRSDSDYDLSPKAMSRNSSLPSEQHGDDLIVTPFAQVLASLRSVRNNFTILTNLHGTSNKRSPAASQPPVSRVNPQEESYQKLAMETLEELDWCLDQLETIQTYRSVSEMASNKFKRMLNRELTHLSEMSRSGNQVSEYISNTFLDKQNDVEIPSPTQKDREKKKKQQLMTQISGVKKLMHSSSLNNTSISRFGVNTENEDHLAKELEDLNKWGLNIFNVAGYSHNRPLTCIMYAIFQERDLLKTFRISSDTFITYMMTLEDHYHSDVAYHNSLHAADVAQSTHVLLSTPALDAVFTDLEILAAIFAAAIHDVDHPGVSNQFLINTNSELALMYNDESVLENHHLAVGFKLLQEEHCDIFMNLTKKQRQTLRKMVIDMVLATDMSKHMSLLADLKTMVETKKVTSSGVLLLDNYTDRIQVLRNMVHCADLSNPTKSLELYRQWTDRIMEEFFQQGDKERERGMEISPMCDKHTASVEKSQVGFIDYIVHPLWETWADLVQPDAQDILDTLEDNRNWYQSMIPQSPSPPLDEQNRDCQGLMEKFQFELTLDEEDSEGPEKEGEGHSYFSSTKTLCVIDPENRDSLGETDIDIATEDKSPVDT
# How it was run: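 The readout is membrane depolarisation from a cAMP-sensing CNG channel, detected with a potential dye at ex 535/em 590. Cells were HEK293-derived (endogenous PDE-IV) at 1000 cells/well, titrated up to 22.9 uM final.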
# [8] = target: Dual specificity protein kinase CLK4 (Homo sapiens) (UniProt Q9HAZ1); assay: qHTS Assay for Inhibitors of CDC-like Kinase 4 (Kinase-Glo Assay) (AID 1770); also: nearly all actives have a fitted effect of over 65% in size; also: potency is read from the fitted curve at half-maximal effect
# Dual specificity protein kinase CLK4 (Homo sapiens), sequence (Q9HAZ1 whole entry, looked up): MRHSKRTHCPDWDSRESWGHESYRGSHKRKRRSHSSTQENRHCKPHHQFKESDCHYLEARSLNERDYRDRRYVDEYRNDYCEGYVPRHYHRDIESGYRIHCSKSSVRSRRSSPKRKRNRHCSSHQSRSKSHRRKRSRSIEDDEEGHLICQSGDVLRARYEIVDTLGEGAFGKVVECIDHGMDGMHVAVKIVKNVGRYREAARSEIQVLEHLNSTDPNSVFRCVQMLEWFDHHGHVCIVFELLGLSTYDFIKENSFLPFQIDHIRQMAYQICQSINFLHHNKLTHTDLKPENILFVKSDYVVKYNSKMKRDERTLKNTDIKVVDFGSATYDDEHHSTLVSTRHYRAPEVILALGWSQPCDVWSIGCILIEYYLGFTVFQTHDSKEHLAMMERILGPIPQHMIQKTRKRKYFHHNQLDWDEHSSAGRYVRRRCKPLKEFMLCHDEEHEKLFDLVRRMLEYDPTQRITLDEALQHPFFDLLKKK
# How it was run: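 Inhibition was judged from remaining ATP, measured by Ultra-Glo luciferase bioluminescence after Clk4 (25 nM) had acted on RS peptide at 1 uM ATP for 4.5 hours, room temperature.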
# [9] = target: Dual specificity protein kinase CLK4 (Homo sapiens) (UniProt Q9HAZ1); assay: qHTS Assay for Inhibitors of CDC-like Kinase 4 (ADP-Glo Assay) (AID 1771); also: nearly all actives have a fitted effect of over 70% in size; also: potency is read from the fitted curve at half-maximal effect
# How it was run: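 Clk4 (25 nM) was incubated 1 hr at room temperature with 100 uM RS repeat peptide and 1 uM ATP in buffer with 2 mM MgCl2, 0.5 mM EGTA, 2.5 mM DTT. ADP formed was quantified by ADP-Glo luminescence.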
# [10] = target: Dual specificity protein kinase CLK4 (Homo sapiens) (UniProt Q9HAZ1); assay: qHTS Assay for Inhibitors of CDC-like Kinase 4 (ADP-FP Assay) (AID 1795); also: nearly all actives have a fitted effect of over 60% in size; also: potency is read from the fitted curve at half-maximal effect
# How it was run: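 Inhibition of ADP formation by 6.25 nM Clk4 is measured using 1 uM ATP and 100 uM RS repeat peptide over one hour. Produced ADP displaces a fluorescent tracer from antibody, lowering polarization.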
# [11] = target: Ubiquitin carboxyl-terminal hydrolase 1 (Homo sapiens) (UniProt O94782); assay: Inhibitors of USP1/UAF1: Pilot qHTS (AID 504865);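 also: rhodamine fluorescence freed from ubiquitin-rhodamine substrate followed over time; top concentration of the series differs between compounds; % is scaled to controls: 0 for no effect and ±100 for the full control effect; nearly all actives have a fitted effect of over 35% in size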
# Ubiquitin carboxyl-terminal hydrolase 1 (Homo sapiens), sequence (O94782 whole entry, looked up): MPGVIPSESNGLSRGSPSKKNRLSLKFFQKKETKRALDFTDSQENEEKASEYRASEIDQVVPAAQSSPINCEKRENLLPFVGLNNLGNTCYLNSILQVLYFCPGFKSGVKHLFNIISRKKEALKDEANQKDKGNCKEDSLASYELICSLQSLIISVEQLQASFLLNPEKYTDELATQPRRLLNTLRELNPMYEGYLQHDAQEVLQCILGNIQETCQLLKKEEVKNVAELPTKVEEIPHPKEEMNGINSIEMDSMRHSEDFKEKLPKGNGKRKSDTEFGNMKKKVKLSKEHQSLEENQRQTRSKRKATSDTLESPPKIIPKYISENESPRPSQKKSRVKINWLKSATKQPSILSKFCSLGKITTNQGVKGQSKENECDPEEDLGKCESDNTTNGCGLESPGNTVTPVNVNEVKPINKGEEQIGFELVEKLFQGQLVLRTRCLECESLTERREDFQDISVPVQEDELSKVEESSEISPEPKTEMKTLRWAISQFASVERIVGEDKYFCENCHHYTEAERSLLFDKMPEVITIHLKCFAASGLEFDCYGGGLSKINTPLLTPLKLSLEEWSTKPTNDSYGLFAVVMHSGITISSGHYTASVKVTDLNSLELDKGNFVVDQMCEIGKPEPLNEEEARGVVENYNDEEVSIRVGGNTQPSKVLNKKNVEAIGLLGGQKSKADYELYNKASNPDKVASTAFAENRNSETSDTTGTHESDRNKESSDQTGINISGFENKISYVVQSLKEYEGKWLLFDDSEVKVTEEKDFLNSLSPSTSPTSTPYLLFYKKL
# How it was run: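 Kinetic fluorescence assay: 1nM USP1/UAF1, 15 min compound preincubation, then 150nM Ub-Rho; 480/540 nm.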
# [12] = NFAT Signaling Pathway (AID 444; active = well fitted curve in either direction with a large enough effect, not every such curve was filed as active;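 also: carbachol stimulus at about its EC50 of 1 µM final; % is scaled to controls: 0 for no effect and ±100 for the full control effect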); settings: Jurkat NFAT-bla M1, carbachol, beta-lactamase ratio, 5 h; at 7.69 µM (top of the series) unless noted
# How it was run: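 Jurkat cells carrying an NFAT-driven β-lactamase reporter and co-transfected muscarinic M1 receptor were treated with compound plus carbachol (1 uM final, an EC50 level) for 5 h at 37 °C. CCF4 loading followed for 1 h at RT; 460/530 nm ratio gave %activity.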
# [13] = NCATS anti-infectives library activity on the primary C. elegans qHTS viability assay (AID 1745855; calls by dose curve; also: potency is read from the fitted curve at half-maximal effect)
# How it was run: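 Viability is taken from GFP fluorescence of PE254-GFP-FLuc C. elegans imaged by laser cytometry over 7 days. Ten L1 worms per well grow at 21 °C on TOP10 E. coli capsules with titrated compound; levamisole marks toxicity.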
# [14] = target: Cytochrome P450 1A2 (Homo sapiens) (UniProt P05177); assay: p450-cyp1a2 (AID 410; calls by dose curve; also: potency is read from the fitted curve at half-maximal effect)
# Cytochrome P450 1A2 (Homo sapiens), sequence (P05177 whole entry, looked up): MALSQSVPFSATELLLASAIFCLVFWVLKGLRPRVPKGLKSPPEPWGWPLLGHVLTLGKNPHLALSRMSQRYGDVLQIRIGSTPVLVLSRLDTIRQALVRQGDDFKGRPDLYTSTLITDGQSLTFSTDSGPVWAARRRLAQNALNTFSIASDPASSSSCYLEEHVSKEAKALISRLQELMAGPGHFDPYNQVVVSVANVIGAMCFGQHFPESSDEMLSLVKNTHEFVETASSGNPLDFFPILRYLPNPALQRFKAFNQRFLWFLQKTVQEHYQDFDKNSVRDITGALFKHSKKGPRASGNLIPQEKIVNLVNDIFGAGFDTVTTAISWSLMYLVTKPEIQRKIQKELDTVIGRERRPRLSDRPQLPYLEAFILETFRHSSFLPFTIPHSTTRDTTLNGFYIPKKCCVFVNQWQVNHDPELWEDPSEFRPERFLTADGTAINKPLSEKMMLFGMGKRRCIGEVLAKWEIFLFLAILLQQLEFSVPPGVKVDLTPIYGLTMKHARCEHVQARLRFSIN
# How it was run: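 Human CYP1A2 (20nM) demethylated Luciferin-ME at its Km (100uM) in 100mM KPO4. After 10 min compound preincubation, NADPH regeneration ran the reaction 60 min at room temperature. Luciferin was read by luminescence, normalized to 57 uM furafylline.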
# [15] = qHTS Assay for Identification of Small Molecule Agonists for Hypoxia Response Element Signaling Pathway (AID 914; active = well fitted activation curve with a large enough effect in the signal ratio, with a control signal flat, not every such curve was filed as active; the % refers to the signal ratio; also: potency is read from the fitted curve at half-maximal effect; as to activation: % of control where 0% means no effect); settings: ME-180 (cervical carcinoma) HRE-bla reporter, beta-lactamase ratio, CoCl2, 17 h; activation: hits give high values
# How it was run: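 HRE-bla ME-180 cells, overnight plating in Opti-MEM with 0.5% dialyzed FBS; cpd titration + EC50 CoCl2, 17 h, 37 degrees Celsius; CCF4 2.5 h RT; 460/530 nm ratio; AC50.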
# [16] = target: Glutathione peroxidase 1 (Homo sapiens) (UniProt P07203); assay: Primary qHTS Assay for Inhibitors of Recombinant Selenoprotein Glutathione Peroxidase 1 (GPX1) (AID 1845191); also: nearly all actives have a fitted effect of over 65% in size
# How it was run: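 Recombinant GPX1 (10 nM final) was preincubated with compound for 30 min at room temperature, then reacted with 1 mM GSH, 0.5 mM CHP, 0.5 mM NADPH and 100 nM glutathione reductase; NADPH fluorescence (340/450 nm) was read at 0 and 15 min.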
# [17] = target: Phospholipid hydroperoxide glutathione peroxidase GPX4 (Homo sapiens) (UniProt P36969); assay: Primary qHTS Assay for Inhibitors of Recombinant Selenoprotein Glutathione Peroxidase 4 (GPX4) (AID 1845192); also: % is scaled to controls: 0 for no effect and ±100 for the full control effect; nearly all actives have a fitted effect of over 65% in size
# Phospholipid hydroperoxide glutathione peroxidase GPX4 (Homo sapiens), sequence (P36969 whole entry, looked up): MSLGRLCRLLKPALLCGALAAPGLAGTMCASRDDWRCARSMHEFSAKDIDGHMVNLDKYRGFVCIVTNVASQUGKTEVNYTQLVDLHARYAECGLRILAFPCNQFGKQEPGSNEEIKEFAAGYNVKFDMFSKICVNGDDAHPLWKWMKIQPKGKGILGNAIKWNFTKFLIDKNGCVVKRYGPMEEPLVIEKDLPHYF
# How it was run: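 GR-coupled readout: 100 nM GR, 1 mM GSH, 0.5 mM NADPH; NADPH fluorescence (ex 340/em 450 nm) read at t=0 and after 15 min RT. GPX4 200 nM, preincubated 30 min with compound; substrate 0.5 mM CHP.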
# [18] = target: Cytochrome P450 3A4 (Homo sapiens) (UniProt P08684); assay: qHTS Assay for Activators of Cytochrome P450 3A4 (AID 885); also: nearly all actives have a fitted effect of over 65% in size
# Cytochrome P450 3A4 (Homo sapiens), sequence (P08684 whole entry, looked up): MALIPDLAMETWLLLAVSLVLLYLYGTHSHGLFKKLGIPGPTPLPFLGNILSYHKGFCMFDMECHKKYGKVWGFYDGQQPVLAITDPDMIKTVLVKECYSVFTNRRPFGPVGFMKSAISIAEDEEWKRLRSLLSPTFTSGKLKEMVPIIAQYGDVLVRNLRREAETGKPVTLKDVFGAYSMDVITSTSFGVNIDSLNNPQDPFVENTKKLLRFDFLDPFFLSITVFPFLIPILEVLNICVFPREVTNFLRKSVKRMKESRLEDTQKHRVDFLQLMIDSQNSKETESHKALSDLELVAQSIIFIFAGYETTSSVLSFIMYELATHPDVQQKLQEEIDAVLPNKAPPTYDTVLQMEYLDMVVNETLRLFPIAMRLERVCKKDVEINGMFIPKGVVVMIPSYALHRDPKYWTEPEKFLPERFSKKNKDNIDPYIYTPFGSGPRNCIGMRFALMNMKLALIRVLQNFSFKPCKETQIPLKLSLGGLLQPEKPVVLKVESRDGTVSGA
# How it was run: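 Steps: enzyme/substrate mix dispensed; compound added, 10 min RT; NADPH regeneration solution added, 60 min RT; luciferin detection buffer stops reaction; 20 min later luminescence measured.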
# [19] = target: Cytochrome P450 2C19 (Homo sapiens) (UniProt P33261); assay: qHTS Assay for Inhibitors and Substrates of Cytochrome P450 2C19 (AID 899); also: potency is read from the fitted curve at half-maximal effect; nearly all actives have a fitted effect of over 60% in size
# Cytochrome P450 2C19 (Homo sapiens), sequence (P33261 whole entry, looked up): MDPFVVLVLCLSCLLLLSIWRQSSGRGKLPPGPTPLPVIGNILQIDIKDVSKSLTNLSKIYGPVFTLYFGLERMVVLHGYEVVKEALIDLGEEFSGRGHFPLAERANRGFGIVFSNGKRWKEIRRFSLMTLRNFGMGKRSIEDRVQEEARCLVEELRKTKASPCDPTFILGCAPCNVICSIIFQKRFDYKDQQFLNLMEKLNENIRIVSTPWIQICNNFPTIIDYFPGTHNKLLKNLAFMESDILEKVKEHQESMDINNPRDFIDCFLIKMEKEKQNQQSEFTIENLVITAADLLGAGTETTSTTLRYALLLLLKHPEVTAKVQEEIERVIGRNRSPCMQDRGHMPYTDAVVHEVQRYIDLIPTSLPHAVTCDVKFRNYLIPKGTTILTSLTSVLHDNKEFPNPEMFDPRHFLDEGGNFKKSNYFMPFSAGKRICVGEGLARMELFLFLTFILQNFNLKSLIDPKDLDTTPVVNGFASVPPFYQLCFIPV
# How it was run: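 Human CYP2C19 (5nM) with Luciferin-H EGE at 10uM (its KM) in 50mM KPO4 was preincubated with compound for 10 min at 37C. NADPH regeneration started a 60 min 37C reaction. Luciferin was read by luminescence, normalized to 57uM ketoconazole.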
# [20] = target: Cytochrome P450 3A4 (Homo sapiens) (UniProt P08684); assay: qHTS Assay for Inhibitors and Substrates of Cytochrome P450 3A4 (AID 884); also: potency is read from the fitted curve at half-maximal effect; nearly all actives have a fitted effect of over 50% in size
# How it was run: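 20 nM human CYP3A4 with 25 uM Luciferin-PPXE (at KM) in 200 mM KPO4, preincubated 10 min with compound; NADPH regeneration started a 60 min RT reaction. Luciferin detected by luminescence, normalized to 57 uM ketoconazole as full inhibition.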
smiles,measurement,setting,value
CN(C)c1ncnc2ccc(-c3cccc(NS(C)(=O)=O)c3)cc12,Potency,[1],> 11.4 µM
same,"activity change, negative = inhibition",[2],-26.5%
same,outcome,[3],inactive
same,Potency,[4],> 46 µM
same,Potency,[5],> 46 µM
same,Potency,[6],inactive
same,Potency,[7],inactive
same,Potency,[8],11.2 µM (active)
same,Potency,[9],12.6 µM (active)
same,Potency,[10],12.6 µM (active)
same,Potency,[11],inactive
CN(Cc1ccco1)c1nc(-c2cccnc2)nc2ccccc12,Potency,[1],> 11.4 µM
same,"activity change, negative = inhibition",[12],-25.8%
same,outcome,[3],inactive
same,Potency,[4],> 46 µM
same,Potency,[5],> 46 µM
same,Potency,[6],inactive
same,Potency,[8],15.8 µM (active)
same,Potency,[9],14.1 µM (active)
same,Potency,[10],12.6 µM (active)
same,Potency,[11],inactive
COc1ccc(-c2oc3cc(OC)c(OC)c(O)c3c(=O)c2OC)cc1O,Potency,[13],0.816 µM (active)
CN(C)c1ncc2nc(-c3ccccc3)c(=O)n(C)c2n1,Potency,[1],> 11.4 µM
same,Potency,[14],1 µM (active)
same,Potency,[4],> 9.22 µM
same,Potency,[15],2.51 µM (active)
same,Potency,[8],inactive
same,Potency,[9],inactive
same,Potency,[10],inactive
same,Potency,[11],inactive
CCCCN(Cc1ccc(C(=O)NO)cc1)C(=O)Nc1ccccc1,Potency,[13],inactive
CC(C)C[C@H](NC(=O)CNC(=O)c1cc(Cl)ccc1Cl)B1OC(=O)C(CC(=O)O)(CC(=O)O)O1,Potency,[13],1.63 µM (active)
same,Potency,[16],inactive
same,Potency,[17],inactive
COc1ccc(-n2c(=O)c(CCc3ccccc3)nc3cnc(OC)nc32)cc1,"activity change, negative = inhibition",[2],-14.2%
same,Potency,[14],15.8 µM (active)
same,"activity change, negative = inhibition",[12],0.705%
same,outcome,[3],inactive
same,Potency,[4],> 9.22 µM
same,Potency,[5],> 46 µM
same,Potency,[6],inactive
same,Potency,[7],2 µM (active)
same,outcome,[18],inactive
same,Potency,[19],6.31 µM (active)
same,activation,[15],-18.9%
same,Potency,[8],inactive
same,Potency,[9],inactive
same,Potency,[10],inactive
same,Potency,[11],inactive
CCNc1ncc2nc(CCc3ccccc3)c(=O)n(Cc3cccc(OC)c3)c2n1,Potency,[1],> 11.4 µM
same,"activity change, negative = inhibition",[2],16.5%
same,Potency,[14],12.6 µM (active)
same,"activity change, negative = inhibition",[12],-6.29%
same,outcome,[3],inactive
same,Potency,[4],> 9.22 µM
same,Potency,[5],> 46 µM
same,Potency,[6],inactive
same,Potency,[19],6.31 µM (active)
same,Potency,[8],inactive
same,Potency,[9],inactive
same,Potency,[10],inactive
same,Potency,[11],inactive
CN(C)c1nc(-c2cccc(C#N)c2)nc2ccccc12,"activity change, negative = inhibition",[2],2.42%
same,outcome,[3],inactive
same,Potency,[4],> 46 µM
same,Potency,[5],> 46 µM
same,Potency,[8],15.8 µM (active)
same,Potency,[9],15.8 µM (active)
same,Potency,[11],inactive
COc1cccc(-c2ccc3ncnc(NCc4ccc(OC)cc4OC)c3c2)c1,"activity change, negative = inhibition",[12],-18.9%
same,outcome,[3],inactive
same,Potency,[5],> 46 µM
same,Potency,[6],inactive
same,Potency,[20],2.51 µM (active)
same,outcome,[18],inactive
same,Potency,[8],35.5 µM (active)
same,Potency,[9],3.16 µM (active)
same,Potency,[11],inactive
COc1ccc2[nH]cc(CCNc3cc(-c4ccccc4OC)ncn3)c2c1,Potency,[1],> 11.4 µM
same,Potency,[14],1.58 µM (active)
same,"activity change, negative = inhibition",[12],-7.55%
same,outcome,[3],inactive
same,Potency,[4],> 46 µM
same,Potency,[6],inactive
same,Potency,[7],inactive
same,Potency,[20],6.31 µM (active)
same,outcome,[18],inactive
same,Potency,[19],3.16 µM (active)
same,Potency,[8],12.6 µM (active)
same,Potency,[9],25.1 µM (active)
same,Potency,[11],inactive
COc1ccccc1-c1ccc2ncnc(N3CCNCC3)c2c1,"activity change, negative = inhibition",[2],4.97%
same,"activity change, negative = inhibition",[12],5.04%
same,outcome,[3],inactive
same,Potency,[4],> 46 µM
same,Potency,[5],> 46 µM
same,Potency,[6],inactive
same,Potency,[7],inactive
same,Potency,[8],4.47 µM (active)
same,Potency,[9],14.1 µM (active)
same,Potency,[10],7.94 µM (active)
same,Potency,[11],inactive
COc1ccccc1-c1ccc2ncnc(N3CCOCC3)c2c1,Potency,[14],0.631 µM (active)
same,"activity change, negative = inhibition",[12],18.9%
same,outcome,[3],inactive
same,Potency,[4],> 46 µM
same,Potency,[6],inactive
same,Potency,[20],6.31 µM (active)
same,outcome,[18],inactive
same,Potency,[19],1.26 µM (active)
same,Potency,[8],11.2 µM (active)
same,Potency,[9],12.6 µM (active)
same,Potency,[10],11.2 µM (active)
same,Potency,[11],inactive
O=c1c(CCc2ccccc2)nc2cncnc2n1Cc1ccccc1,Potency,[1],> 11.4 µM
same,"activity change, negative = inhibition",[12],-4.57%
same,outcome,[3],inactive
same,Potency,[4],> 46 µM
same,Potency,[5],> 46 µM
same,Potency,[6],inactive
same,Potency,[8],inactive
same,Potency,[9],inactive
same,Potency,[11],inactive
